Assay results taken from PubChem BioAssay.
Several values for one entry are separate records, joined by “and”; a condition that tells them apart may be missing. Equal values may be shown once. Activity calls are given as the source filed them.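 Rule for the calls, unless noted: active = z-score of at least 1.8 in each of two replicates, scored against plate mean and spread of sample wells; inactive = the rest.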

Assays:
[1] = sensitizers of A549 cells to miR-34 induction, primary screen, imaging, A549 dox-inducible miR-34, nuclei and caspase counts (AID 1347080;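 active = compounds whose cell count with miR-34 switched on is under 0.7 times the count with it off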); settings: A549 miR-34 inducible, Hoechst nuclei count, 48 h
[2] = target: NAD(+) hydrolase SARM1 (Homo sapiens) (UniProt Q6SZW1); assay: SARM1 TIR NADase inhibitors, cell lysate, NAD-Glo luminescence (AID 1508614;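 active = compound whose remaining NAD level is above about 45 nM, limit read from the data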;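 note: higher remaining NAD means stronger inhibition of SARM1 NADase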); settings: SAM-TIR HEK293T lysate NADase, at 1 µM, stronger effect = higher value
[3] = target: Mitogen-activated protein kinase 7 (Homo sapiens) (UniProt Q13164); assay: ERK5 transactivation activators in reporter cells, primary screen, cell-based, HTS (AID 1508626;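 active = luciferase signal above three times the same-plate solvent-only control wells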;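 note: luciferase driven by Gal4-ERK5 fusion binding five Gal4 sites before minimal TATA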); settings: HeLa Gal4-ERK5 transactivation, 18 h, at 5 µM, stronger effect = higher value
[4] = viability rescue of complex I mutant cybrids, primary screen, cell-based, galactose medium, ATP luminescence (AID 1645843); settings: complex I mutant cybrid cells, 72 h, stronger effect = higher value;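 note: positive z means more ATP and so rescue of galactose-driven cybrid death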
[5] = inhibitors of Cryptococcus chitosan production, flow cytometry, Cibacron Brilliant Red staining (AID 1347148; call rule not given here;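 note: compound exposure lasted three days at 37 degrees C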); settings: Cryptococcus neoformans chitosan, stronger effect = lower value; at 10 µM unless noted
[6] = survival rescue of mitochondrial mutant cells in low glucose, primary screen, MELAS cybrids, Rieske KO mouse fibroblasts, CellTiter-Glo (AID 1508586;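 active = mean z-score across replicates of 1.96 or higher in either the MELAS or the Rieske mutant cell line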;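 note: z relative to plate mean and SD of compound and empty wells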)
[7] = phospholipid biosynthesis inhibitors in animal cells, primary screen, cell-based, LOPAC library, screen 4 (AID 1347384; call rule not given here); settings: phospholipid biosynthesis inhibition screen, at 10 µM
[8] = stronger effect = lower value, cell number ratio, induced over uninduced
[9] = measured here: relative caspase fold change +Dox/-Dox
[10] = measured here: total cells with miR-34 induction, stronger effect = lower value
[11] = measured here: total cells without miR-34 induction
[12] = MELAS cybrid survival, CellTiter-Glo 48 h, stronger effect = higher value
[13] = Rieske KO mouse fibroblast survival, CellTiter-Glo 72 h

NAD(+) hydrolase SARM1 (Homo sapiens), sequence (Q6SZW1 whole entry, looked up, the tested form may be a part): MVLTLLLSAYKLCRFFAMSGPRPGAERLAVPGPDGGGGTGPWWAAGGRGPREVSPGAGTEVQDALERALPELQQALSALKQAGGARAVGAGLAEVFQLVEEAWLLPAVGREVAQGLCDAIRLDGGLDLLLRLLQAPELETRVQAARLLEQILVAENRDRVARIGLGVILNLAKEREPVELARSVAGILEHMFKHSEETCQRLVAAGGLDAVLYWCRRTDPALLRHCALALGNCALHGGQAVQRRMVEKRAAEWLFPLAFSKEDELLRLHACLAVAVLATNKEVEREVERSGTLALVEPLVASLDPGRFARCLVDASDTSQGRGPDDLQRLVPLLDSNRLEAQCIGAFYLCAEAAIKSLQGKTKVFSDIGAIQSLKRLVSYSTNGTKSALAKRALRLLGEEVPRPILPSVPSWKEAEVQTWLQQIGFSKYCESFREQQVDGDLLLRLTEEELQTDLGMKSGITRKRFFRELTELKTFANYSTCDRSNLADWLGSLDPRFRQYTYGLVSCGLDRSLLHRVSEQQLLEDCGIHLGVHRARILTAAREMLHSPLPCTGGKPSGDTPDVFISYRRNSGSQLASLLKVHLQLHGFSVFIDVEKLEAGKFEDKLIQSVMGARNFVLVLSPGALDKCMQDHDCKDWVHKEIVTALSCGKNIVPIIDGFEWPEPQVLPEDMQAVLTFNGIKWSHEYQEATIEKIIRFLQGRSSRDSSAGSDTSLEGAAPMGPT
Mitogen-activated protein kinase 7 (Homo sapiens), sequence (Q13164 whole entry, looked up, the tested form may be a part): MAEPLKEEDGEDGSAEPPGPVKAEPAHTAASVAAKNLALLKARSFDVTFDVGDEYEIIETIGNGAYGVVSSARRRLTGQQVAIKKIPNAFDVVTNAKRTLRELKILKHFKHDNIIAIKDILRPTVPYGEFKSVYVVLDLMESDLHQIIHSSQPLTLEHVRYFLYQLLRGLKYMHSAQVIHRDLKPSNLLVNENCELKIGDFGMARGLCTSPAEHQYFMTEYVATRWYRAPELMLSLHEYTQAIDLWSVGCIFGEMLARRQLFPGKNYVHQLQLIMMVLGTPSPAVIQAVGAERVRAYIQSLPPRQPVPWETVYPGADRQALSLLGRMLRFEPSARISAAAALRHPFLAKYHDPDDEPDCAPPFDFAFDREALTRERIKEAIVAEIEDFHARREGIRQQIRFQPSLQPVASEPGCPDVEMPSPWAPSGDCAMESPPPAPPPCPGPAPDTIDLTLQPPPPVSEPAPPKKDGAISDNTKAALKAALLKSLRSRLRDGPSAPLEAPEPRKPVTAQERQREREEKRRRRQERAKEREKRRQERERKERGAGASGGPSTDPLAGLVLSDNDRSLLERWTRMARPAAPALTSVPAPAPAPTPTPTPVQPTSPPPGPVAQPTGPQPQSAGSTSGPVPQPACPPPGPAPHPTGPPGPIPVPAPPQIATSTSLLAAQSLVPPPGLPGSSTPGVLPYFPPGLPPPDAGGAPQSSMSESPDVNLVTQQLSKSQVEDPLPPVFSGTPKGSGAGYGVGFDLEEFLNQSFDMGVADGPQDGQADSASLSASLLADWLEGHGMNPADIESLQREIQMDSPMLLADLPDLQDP

CC(C)NC[C@@H](O)COc1cccc2ccccc12
fold change [1, 8]: 0.945 (inactive)
fold change [1, 9]: 0.937
cell count [1, 10]: 8050
cell count [1, 11]: 8520
remaining NAD [2]: 10 nM (inactive)
luciferase signal [3]: 52 AU (inactive)
z-score [4]: 0.54 (inactive)

COc1cc(-c2ccc(=O)[nH]n2)ccc1OC(F)F
fold fluorescence [5]: 7.45 [at 186.4 µM] (inactive)
z-score [6, 12]: 1.87 (inactive) and 1.14 (inactive)
z-score [6, 13]: -0.582 and -0.616
z-score [4]: 0.03 (inactive) and -0.045 (inactive) and 0.53 (inactive)

CC(=O)Nc1c(I)cc(I)c(C(=O)O)c1I
fold change [1, 8]: 0.913 (inactive)
fold change [1, 9]: 2.27
cell count [1, 10]: 12100
cell count [1, 11]: 13200
remaining NAD [2]: 10 nM (inactive)
luciferase signal [3]: 40 AU (inactive)

C=C[C@@]1(C)CC(=O)[C@]2(O)[C@@]3(C)[C@@H](O)CCC(C)(C)[C@@H]3[C@H](O)[C@H](OC(C)=O)[C@@]2(C)O1
fold change [1, 8]: 0.943 (inactive)
fold change [1, 9]: 1.09
cell count [1, 10]: 9780
cell count [1, 11]: 10400
remaining NAD [2]: 10 nM (inactive)
luciferase signal [3]: 44 AU (inactive)
z-score [4]: -0.315 (inactive)

CC[N+](C)(CC)CCOC(=O)C(O)(c1ccccc1)C1CCCCC1 (stereo not given)
fold change [1, 8]: 0.958 (inactive)
fold change [1, 9]: 1.3
cell count [1, 10]: 8830
cell count [1, 11]: 9210
remaining NAD [2]: 10 nM (inactive)
z-score [4]: 0.47 (inactive)

O=C(OCc1ccccc1)c1ccccc1
fold change [1, 8]: 0.956 (inactive)
fold change [1, 9]: 3.44
cell count [1, 10]: 12000
cell count [1, 11]: 12500
remaining NAD [2]: 10 nM (inactive)
luciferase signal [3]: 88 AU (inactive)

OCc1cccnc1
fold change [1, 8]: 0.908 (inactive)
fold change [1, 9]: 1.47
cell count [1, 10]: 8900
cell count [1, 11]: 9800
remaining NAD [2]: 10 nM (inactive)
z-score [4]: 0.275 (inactive)

CC(=O)Oc1cccc(O)c1
fold change [1, 8]: 0.87 (inactive)
fold change [1, 9]: 5.2
cell count [1, 10]: 11300
cell count [1, 11]: 13000
remaining NAD [2]: 10 nM (inactive)
luciferase signal [3]: 20 AU (inactive)

Nc1ccc(C(=O)O)c(O)c1
cell count [1, 11]: 10200 and 11500 and 13800
z-score [6, 12]: -0.177 (inactive) and -0.201 (inactive) and 0.567 (inactive)
z-score [6, 13]: -0.173 and -0.712 and -0.26
remaining NAD [2]: 10 nM (inactive)
luciferase signal [3]: 44 AU (inactive)
z-score [4]: 0.45 (inactive)

COc1cc(C)c(Cc2cnc(N)nc2N)cc1OC
fold change [1, 8]: 0.944 (inactive)
fold change [1, 9]: 1.06
cell count [1, 10]: 9440
cell count [1, 11]: 10000
z-score [4]: 0.02 (inactive)

Oc1c(Cl)cc(Cl)cc1Sc1cc(Cl)cc(Cl)c1O
fold change [1, 8]: 0.771 (inactive)
fold change [1, 9]: 1.86
cell count [1, 10]: 8360
cell count [1, 11]: 10800
remaining NAD [2]: 10 nM (inactive)
luciferase signal [3]: 24 AU (inactive)

CCCOc1ccccc1-c1nc2n[nH]nc2c(=O)[nH]1
fold fluorescence [5]: 6.79 [at 184.3 µM] (inactive)
outcome [7]: inactive
z-score [6, 12]: 0.137 (inactive) and -0.665 (inactive)
z-score [6, 13]: -0.13 and -0.629
remaining NAD [2]: 10 nM (inactive)
z-score [4]: 0.78 (inactive) and -0.305 (inactive) and 1.09 (inactive)

NC1CCN(c2cccc(Cl)n2)CC1
fold change [1, 8]: 0.969 (inactive) and 0.942 (inactive)
fold change [1, 9]: 1.72 and 1.85
cell count [1, 10]: 9480 and 9570
cell count [1, 11]: 9780 and 10200
z-score [4]: 0.81 (inactive) and 0.31 (inactive)

CO[C@@]1(NC(=O)C(C(=O)O)c2ccc(O)cc2)C(=O)N2C(C(=O)O)=C(CSc3nnnn3C)CO[C@@H]21 (stereo not given in full)
fold change [1, 8]: 0.852 (inactive)
fold change [1, 9]: 0.729
cell count [1, 10]: 11300
cell count [1, 11]: 13300
remaining NAD [2]: 10 nM (inactive)
luciferase signal [3]: 32 AU (inactive)

O=C(O)c1ccccc1Nc1cccc(C(F)(F)F)c1
fold fluorescence [5]: 5.28 [at 177.8 µM] (inactive)
z-score [6, 12]: -0.231 (inactive) and 0.292 (inactive) and -0.218 (inactive)
z-score [6, 13]: -0.153 and 0.0506 and 0.216
remaining NAD [2]: 10 nM (inactive)
luciferase signal [3]: 56 AU (inactive)
z-score [4]: 0.44 (inactive)

O=c1c(-c2ccccc2)c1-c1ccccc1
fold change [1, 8]: 0.804 (inactive)
fold change [1, 9]: 1.52
cell count [1, 10]: 4690
cell count [1, 11]: 5830
z-score [4]: -1.44 (inactive)

O=C(NCCN1CCOCC1)c1ccc(Cl)cc1
cell count [1, 11]: 10300 and 10900 and 9280
outcome [7]: inactive
z-score [6, 12]: 0.188 (inactive) and 0.694 (inactive)
z-score [6, 13]: 0.0884 and 0.188
z-score [4]: 0.645 (inactive) and 0.32 (inactive)

CC1CCN(CCCC(=O)c2ccc(F)cc2)CC1
fold change [1, 8]: 0.922 (inactive) and 0.888 (inactive) and 0.964 (inactive)
fold change [1, 9]: 0.574 and 0.823 and 1.18
cell count [1, 10]: 9000 and 9720 and 9030
cell count [1, 11]: 9760 and 10900 and 9370
z-score [4]: 0.28 (inactive) and -0.14 (inactive)

Nc1c2c(nc3c1CCC3)CCCC2
fold change [1, 8]: 1.06 (inactive)
fold change [1, 9]: 2.56
cell count [1, 10]: 10500
cell count [1, 11]: 9920
z-score [4]: -0.465 (inactive)

C=Cc1c(C)c2cc3[nH]c(cc4nc(cc5nc(cc1[nH]2)C(C)=C5CCC(=O)O)C(CCC(=O)O)=C4C)c(C)c3C=C
fold change [1, 8]: 1.04 (inactive)
fold change [1, 9]: 1.36
cell count [1, 10]: 9230
cell count [1, 11]: 8840
remaining NAD [2]: 10 nM (inactive)
luciferase signal [3]: 56 AU (inactive)
z-score [4]: -0.23 (inactive)

C[C@@H]1CN(CCCn2c3ccccc3c3ccccc32)C[C@H](C)N1
fold change [1, 8]: 0.959 (inactive)
fold change [1, 9]: 0.675
cell count [1, 10]: 8000
cell count [1, 11]: 8340
z-score [4]: -0.695 (inactive)

CC(C)(Oc1ccc(CCNC(=O)c2ccc(Cl)cc2)cc1)C(=O)O
fold fluorescence [5]: 9.76 [at 138.2 µM] (inactive)
outcome [7]: inactive
z-score [6, 12]: -0.161 (inactive) and 0.38 (inactive) and -0.46 (inactive)
z-score [6, 13]: -0.148 and 0.0926 and -0.592
remaining NAD [2]: 10 nM (inactive)
luciferase signal [3]: 40 AU (inactive)
z-score [4]: 0.225 (inactive) and 0.83 (inactive)

CCN(CC)CC1CCCCN1CC(=O)N1c2ccccc2C(=O)Nc2cccnc21 (stereo not given)
fold change [1, 8]: 0.915 (inactive) and 0.926 (inactive)
fold change [1, 9]: 1.68 and 0.696
cell count [1, 10]: 10100 and 9240
cell count [1, 11]: 11000 and 9980
z-score [4]: 0.18 (inactive) and -0.135 (inactive)

Cc1cc(C(C)(C)C)c(O)c(C(C)(C)C)c1
fold change [1, 8]: 0.871 (inactive)
fold change [1, 9]: 0.986
cell count [1, 10]: 10700
cell count [1, 11]: 12300
remaining NAD [2]: 10 nM (inactive)
luciferase signal [3]: 20 AU (inactive)

CC(Cc1ccccc1)(NC(=O)CN)c1ccccc1 (stereo not given)
fold change [1, 8]: 0.999 (inactive) and 0.923 (inactive)
fold change [1, 9]: 2.09 and 0.645
cell count [1, 10]: 9240 and 8260
cell count [1, 11]: 9260 and 8950
z-score [4]: 0.32 (inactive) and -0.22 (inactive)

c1cnc(N2CCN(Cc3ccc4c(c3)OCO4)CC2)nc1
outcome [7]: inactive
z-score [6, 12]: -0.549 (inactive) and -0.596 (inactive)
z-score [6, 13]: -0.536 and 0.482

COc1ccc(CN(CCN(C)C)c2ccccn2)cc1
outcome [7]: inactive
z-score [6, 12]: 0.327 (inactive) and -0.721 (inactive)
z-score [6, 13]: 0.0359 and 0.287
remaining NAD [2]: 18 nM (inactive)
luciferase signal [3]: 88 AU (inactive)
z-score [4]: -0.145 (inactive) and 0.84 (inactive) and 0.65 (inactive)

CN1CCN(C2=Nc3ccccc3Oc3ccc(Cl)cc32)CC1
outcome [7]: inactive
z-score [6, 12]: -0.155 (inactive) and 0.0915 (inactive)
z-score [6, 13]: -0.224 and 0.0483
remaining NAD [2]: 10 nM (inactive)
luciferase signal [3]: 132 AU (inactive)
z-score [4]: -0.48 (inactive) and -0.015 (inactive)

Cc1cccc(C)c1OCC(C)N (stereo not given)
outcome [7]: inactive
z-score [6, 12]: -0.0413 (inactive) and -0.119 (inactive)
z-score [6, 13]: -0.286 and -0.0916
remaining NAD [2]: 10 nM (inactive)
luciferase signal [3]: 52 AU (inactive)
z-score [4]: -0.045 (inactive) and 0.78 (inactive) and -0.055 (inactive)

CNC1(C)C2CCC(C2)C1(C)C (stereo not given)
outcome [7]: inactive
z-score [6, 12]: -0.287 (inactive) and -0.243 (inactive)
z-score [6, 13]: 0.191 and -0.476
luciferase signal [3]: 108 AU (inactive)
z-score [4]: 0.26 (inactive) and 0.15 (inactive)

O=C1C(=O)c2ccccc2C(O)=C1C1CCC(c2ccc(Cl)cc2)CC1 (stereo not given)
z-score [6, 12]: -0.28 (inactive) and 0.215 (inactive) and 0.186 (inactive)
z-score [6, 13]: -0.105 and 0.155 and 0.7
remaining NAD [2]: 10 nM (inactive)
luciferase signal [3]: 56 AU (inactive)
z-score [4]: -0.055 (inactive)

NC(N)=N/N=C/c1c(Cl)cccc1Cl
outcome [7]: inactive
z-score [6, 12]: -0.136 (inactive) and 1.02 (inactive)
z-score [6, 13]: 0.531 and 1.03
remaining NAD [2]: 10 nM (inactive)
luciferase signal [3]: 52 AU (inactive)
z-score [4]: -0.795 (inactive) and 0.845 (inactive) and -1.38 (inactive)

CN1CCN(CC(=O)N2c3ccccc3C(=O)Nc3cccnc32)CC1
outcome [7]: inactive
z-score [6, 12]: 0.149 (inactive) and -0.644 (inactive)
z-score [6, 13]: -0.103 and -0.194
remaining NAD [2]: 10 nM (inactive)
luciferase signal [3]: 188 AU (inactive)
z-score [4]: 1.01 (inactive) and 0.81 (inactive)

CC(=O)O[C@]1(C(C)=O)CC[C@H]2[C@@H]3C=C(Cl)C4=CC(=O)CC[C@]4(C)[C@H]3CC[C@@]21C
z-score [6, 12]: -0.83 (inactive)
z-score [6, 13]: 0.517
remaining NAD [2]: 10 nM (inactive)
luciferase signal [3]: 76 AU (inactive)
